High-throughput results as filed in PubChem BioAssay.
Compounds with a hit are over-represented: about 1.1% of the library has one in this group of screens.
E coli RNAP: E. coli RNAP inhibitors, biochemical | E. coli RNA polymerase, fluorescence transcription assay | inhibition, %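 (tested at 10 µM)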 | hit rate 0.2% among 62,000 | AID 559, 2006; in the data active = inhibition above about 20%;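 also: 0% = enzyme without compound and 100% = no enzyme blank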
Cathepsin G inh: human cathepsin G inhibitors, primary screen, biochemical, pooled compound mixtures, AMC fluorescence; P08311; purified enzyme, AMC-tetrapeptide fluorescence; inhibition, % at 5 µM (by protocol); hit rate 0.2% among 62,000;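 active = inhibition above 20% in each of the two mixture wells holding the compound; inactive = inhibition of 20% or less in either well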;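 also: 0% = enzyme control without mixture and 100% = blank lacking enzyme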
BAP1 inh: inhibitors of BAP1 deubiquitinase, primary screen, biochemical, Ub-AMC fluorescence, kinetic; Ubiquitin carboxyl-terminal hydrolase BAP1 (Homo sapiens), Q92560; recombinant BAP1, Ub-AMC hydrolysis fluorescence kinetic; active compounds read low; calls only at 20 µM; hit rate 0.48% among 72,000; AID 436, 2006;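 active = activity remaining at or below 50% of control, provided the compound also passes the data quality filters; inactive = the rest, including low values that fail the filters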;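 also: 100% = DMSO wells rate and 0% = substrate alone blank rate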
FXIIa inh mix: human factor XIIa inhibitors, primary screen, biochemical, pooled compound mixtures, fluorogenic substrate | purified FXIIa | Coagulation factor XII (Homo sapiens), P00748 | inhibition, % at 5 µM | hit rate 0.2% among 62,000;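 also: 0% = enzyme without compound and 100% = no enzyme blank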
FXIa mix inh: FXIa protease inhibitors in compound pools, primary screen, biochemical, 10-compound mixtures. Coagulation factor XI (Homo sapiens), P03951. purified FXIa, fluorogenic substrate, pooled mixtures. inhibition, % at 5 µM. hit rate 0.19% among 62,000. AID 680, 2007;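 also: each value is inhibition by a whole ten-compound pool holding the compound; 0% = enzyme with no mixture and 100% = wells lacking enzyme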
Target sequence (P03951 19-387 limits assumed): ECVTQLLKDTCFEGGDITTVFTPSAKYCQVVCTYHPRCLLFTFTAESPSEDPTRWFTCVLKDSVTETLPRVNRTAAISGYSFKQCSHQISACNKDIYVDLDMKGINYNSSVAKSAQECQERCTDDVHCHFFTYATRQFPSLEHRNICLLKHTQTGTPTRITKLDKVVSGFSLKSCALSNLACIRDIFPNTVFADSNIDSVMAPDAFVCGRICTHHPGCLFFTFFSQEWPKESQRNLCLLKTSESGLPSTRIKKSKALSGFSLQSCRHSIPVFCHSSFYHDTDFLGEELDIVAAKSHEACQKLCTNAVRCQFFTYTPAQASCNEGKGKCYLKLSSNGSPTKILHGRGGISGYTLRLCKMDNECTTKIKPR
Target sequence (P03951 388-625 limits assumed): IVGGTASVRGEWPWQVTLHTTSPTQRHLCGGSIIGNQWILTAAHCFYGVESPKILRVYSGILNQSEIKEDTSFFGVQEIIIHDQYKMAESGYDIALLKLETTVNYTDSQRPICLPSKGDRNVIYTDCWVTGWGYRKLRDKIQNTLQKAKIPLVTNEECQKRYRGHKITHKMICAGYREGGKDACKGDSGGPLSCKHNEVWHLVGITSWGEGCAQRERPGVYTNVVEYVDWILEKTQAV
C1s block: complement C1s protease inhibitors, primary screen, biochemical, 10-compound mixtures; purified C1s, fluorogenic AMC substrate, pooled mixtures; hit rate 0.16% among 62,000; mean inhibition % of two 10-compound mixtures (active compounds read high), % at 5 µM (by protocol); Complement C1s subcomponent (Homo sapiens), P09871;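 active = inhibition above 20% in each of the two 10-compound mixture wells holding the compound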;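 also: 0% = enzyme wells lacking compound mixture and 100% = no-enzyme blank wells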
BAP1 inh conf: BAP1 deubiquitinase inhibitors, hit retest, confirmation, orthogonal assay, biochemical, Ub-ethyl ester substrate, HPLC readout; hit rate 8% among 310; shares compounds with BAP1 inh; purified BAP1, Ub-ethyl ester hydrolysis; active compounds read low; AID 753, 2007; % of control activity, % at 20 µM;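 active = percent of control activity at or below 60%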
* marks the source's active call; other numbers are inactive results; i = inactive; . = not tested or not shown; + = active, no number. Rule as the data show it, unless noted: active = inhibition above about 20% (passing the limit was not always enough); inactive = the rest.

SMILES	E coli RNAP	Cathepsin G inh	BAP1 inh	FXIIa inh mix	FXIa mix inh	C1s block	others
CCCCCn1c(=O)c(C(=O)NCc2ccncc2)c(O)c2ccccc21	6	11	.	1	1	12
O=C(NC1(C(F)(F)F)Oc2ccc(Cl)cc2O1)N1CCC2(CC1)OCCO2 (stereo unspecified)	22*	-27	i	-13	-23	-46
CC1CN=C(Nc2cccc3ccccc23)S1 (stereo unspecified)	9	30	i	0	30	35*
CCCCn1c(O)c(C(CC)=NCCCN(C)C)c(=O)[nH]c1=O	21*	9	i	-13	-3	-36
O=C(c1ccccc1)c1cc(Br)ccc1NC(=O)c1cc(Cl)ccc1[N+](=O)[O-]	.	.	i	.	.	.
Cc1ccc(-n2c(C(F)(F)F)nc3ccccc3c2=O)cc1	.	.	i	.	.	.
O=C(CCCOc1ccc(Cl)cc1Cl)N1CCC2(CC1)OCCO2	9	2	.	7	7	2
CCCCCn1c(=O)c(C(=O)Nc2ccncc2)c(O)c2ccccc21	8	9	+	8	7	15
NC1=C(C(=O)OCc2ccccc2)C2(C(=O)Nc3ccc(Br)cc32)C2=C(CCCC2=O)O1 (stereo unspecified)	.	.	i	.	.	.
CCCCCCn1c(=O)c(C(=O)Nc2c(C)n(C)n(-c3ccccc3)c2=O)c(O)c2ccccc21	4	6	+	-16	-3	3	BAP1 inh conf=95
